Reference: PubChem BioAssay (Tox21)
Inconclusive results are not listed. Active and inactive are the calls of the source. The call rests on the fitted dose curve; in most records, active means well fitted cell-killing curve with a large enough effect in the repeat runs; inconclusive means weak or mixed curves, or effect the other way; inactive means flat fitted curve, though single readings scatter.

experiment: qHTS assay to identify small molecule antagonists of the constitutive androstane receptor (CAR) signaling pathway - cell viability counter screen (AID 1224837); settings: HepG2-CYP2B6-hCAR viability, CellTiter-Fluor, 23 h, co-treated with 50 nM CITCO; series mostly up to 92.4 µM; activity change, negative = cytotoxicity: at the top concentration; further: nearly all actives have a fitted effect of over 45% in size
Description: National Center for Advancing Translational Sciences [NCATS]
NIH Chemical Genomics Center [NCGC]
U.S. Environmental Protection Agency [EPA]
National Institutes of Environmental Health Sciences [NIEHS]
National Toxicology Program [NTP]
U.S. Food and Drug Administration [FDA]
The constitutive androstane receptor (CAR) is a nuclear receptor which regulates multiple drug metabolizing enzymes (DMEs) and transporters. Activating CAR will generally increase the transcription and subsequent translation of CYP2B6 and CYP3A4. These two DMEs represent about 50% of the drug metabolizing potential in the body. When CAR is deactivated, the metabolizing potential in the body will decrease, subsequently increasing the toxicity in the body or lowering the therapeutic potential of a pro-drug. Recently, there have also been studies performed indicating CARs role in energy metabolism and cancer therapy. Therefore, inhibiting CARs activity could have a potential effect on diabetes and cancer. Identifying environmental toxins and compounds which modulate CAR, through the use of the Tox21 10K compound collection, will be an important step in determining the toxicity and potential therapeutic effects these factors will have on the human body. To differentiate true CAR antagonists from cytotoxic substances, the assay is multiplexed with a cell viability assay.
Tox21 Assay Protocol Summary:
A double-stable (hCAR and CYP2B6-2.2kb) transfected cell line, derived from human hepatoma (HepG2) cells, was utilized for the duration of the quantitative high-throughput screens. The HepG2-CYP2B6-hCAR cells were dispensed at 2500 cells/4 uL/well in 1536-well white solid bottom plates using a Multidrop Combi. After the assay plates were incubated at 37 C/5% CO2 for 4 hrs, 23 nL of compounds at 15 concentrations (from 5-48 columns) or positive control (from 1 to 4 columns) were transferred to the assay plates using a Pintool station. One uL of CITCO (final concentration = 50 nM) was added, using a Flying Reagent Dispenser, inside each well. After a 23 hr incubation period at 37 C/5% CO2, 1 uL of CellTiter-Fluor reagent was added into each well of the assay plates using a Flying Reagent Dispenser. The fluorescence intensity in the plates was then measured using a ViewLux plate reader.
On the % scale 0 is the no-effect control and ±100 the full control effect; potency means the concentration at half of the fitted maximal effect.

| SMILES | activity change, negative = cytotoxicity | Potency |
| --- | --- | --- |
| c1ccc(-c2nc3ccccc3[nH]2)cc1 | -28.7% (inactive) |  |
| CC1(C)[C@H]2CC[C@]1(C)C(=O)C2 | -1.31% (inactive) |  |
| CC(O)(c1ccc(Cl)cc1)c1ccc(Cl)cc1 | -23.5% (inactive) |  |
| C/C=C/C(=O)C1=C(C)C=CCC1(C)C | 0.96% (inactive) |  |
| CCCCCCCCc1ccc(Nc2ccc(CCCCCCCC)cc2)cc1 | -1.83% [at 42.5 µM] (inactive) |  |
| [Cl][Eu]([Cl])[Cl] | 0.56% (inactive) |  |
| CCNc1nc(NC(C)(C)C)nc(OC)n1 | 11.2% (inactive) |  |
| C=C1C(CCl)(CCl)C2(Cl)C(Cl)C(Cl)C1(Cl)C2(Cl)Cl (stereo not given) | -12.2% (inactive) |  |
| CN(C[C@@H](CC[N+]12CCC(C3CCCCC3)(CC1)CC2)c1ccc(Cl)c(Cl)c1)C(=O)c1cc(C(F)(F)F)cc(C(F)(F)F)c1 |  | 68.6 µM (active) |
| CN1CCN(c2ccccc2/C=C2\SCCN(c3ccc(Cl)c(Cl)c3)C2=O)CC1 |  | 24.3 µM (active) |
| CCN(CC)c1ccc2c(c1)Oc1cc(N(CC)CC)ccc1C21OC(=O)c2ccccc21 |  | 4.73 µM (active) |
| Cc1cc(F)ccc1-c1cc(N2CC[C@@H](O)[C@H]2CO)ncc1N(C)C(=O)C(C)(C)c1cc(C(F)(F)F)cc(C(F)(F)F)c1 | -11.9% (inactive) |  |
| CCN(CC)c1ccc(C=O)c(O)c1 | -2.73% (inactive) |  |
| COc1cc(/C=C/C(=O)CC(=O)/C=C/c2ccc(O)c(OC)c2)ccc1O |  | 24.5 µM (active) |
| CCSCC | 2.35% (inactive) |  |
| O=C(Nc1ccc([N+](=O)[O-])cc1)Nc1ccc([N+](=O)[O-])cc1 (tested in a mixture with another compound) | 8.39% [at 42.5 µM] (inactive) |  |
| Cc1cccc(C)c1C | 0.485% (inactive) |  |
| CC/C=C(\C)C=O | 1.28% (inactive) |  |
| C=CC(=O)OCC(Br)CBr (stereo not given) | 0.144% (inactive) |  |
| C=C(C)C1CCC(C)CC1O (stereo not given) | 2.46% (inactive) |  |

| SMILES | activity change, negative = cytotoxicity | Potency |
| --- | --- | --- |
| N#CCCOCCC#N | 0.247% (inactive) |  |
| CCC(C)(C)c1ccc(CC(C)CN2C[C@@H](C)O[C@@H](C)C2)cc1 (stereo not given in full) | -2.35% [at 42.5 µM] (inactive) |  |
| CCCCNc1ccc(NCCCC)c2c1C(=O)c1ccccc1C2=O | 5.61% [at 19 µM] (inactive) |  |
| Cc1c[nH]c(=O)[nH]c1=O | 6.81% (inactive) |  |
| CC/C(=C(/c1ccc(O)cc1)c1ccc(OCCN(C)C)cc1)c1ccccc1 |  | 32 µM (active) |
| COc1cc(OC)nc(NC(=O)NS(=O)(=O)Nc2ccccc2C(=O)N(C)C)n1 | 2.63% (inactive) |  |
| Nc1ccc(Cl)c([N+](=O)[O-])c1 | 3.42% (inactive) |  |
| CN1CC[C@H](c2c(O)cc(O)c3c(=O)cc(-c4ccccc4Cl)oc23)[C@H](O)C1 |  | 0.0944 µM (active) |
| CC1=CC[C@@H](C(C)(C)O)CC1 | 4.36% (inactive) |  |
| C=CC(=O)O[C@H]1C[C@@H]2CC[C@@]1(C)C2(C)C | 7.83% (inactive) |  |
| Clc1nc(C(Cl)(Cl)Cl)c(Cl)c(Cl)c1Cl | -31.9% (inactive) |  |
| CCOC(=O)OC(=O)OCC | 2.02% (inactive) |  |
| CCc1cccc(CC)c1 | 7.57% (inactive) |  |
| C1=CCCC1 | -8.06% (inactive) |  |
| CCCC(C)C=O (stereo not given) | -0.0385% (inactive) |  |
| O=C(CCN1CCC(c2ccccc2)C1)c1ccc2c(c1)OCCO2 (stereo not given) | -18.2% [at 42.5 µM] (inactive) |  |
| CCOC(=O)[C@H](O)[C@@H](O)C(=O)OCC | 0.289% (inactive) |  |
| O=C1OCc2ccccc21 | 1.13% (inactive) |  |
| CCCCCCCCCCCC(=O)Cl | -6.64% (inactive) |  |
| CN1CCN(CCCN2c3ccccc3Sc3ccc(C(F)(F)F)cc32)CC1 | -20.4% [at 42.5 µM] (inactive) |  |
